Experimental data reported in the supplement of paper PMC4166925.
± gives the standard deviation of the averaged measurements. The full ranking holds about 33,000 sequences; the median of “E-score (dimensionless, -0.5 to 0.5)” is about -0.046, and the highest 2% start at about 0.36. This excerpt belongs to a sample that is enriched for the highest values.

Tested on: T1, SpTbr T-box DNA-binding domain (GST fusion)
T1 sequence: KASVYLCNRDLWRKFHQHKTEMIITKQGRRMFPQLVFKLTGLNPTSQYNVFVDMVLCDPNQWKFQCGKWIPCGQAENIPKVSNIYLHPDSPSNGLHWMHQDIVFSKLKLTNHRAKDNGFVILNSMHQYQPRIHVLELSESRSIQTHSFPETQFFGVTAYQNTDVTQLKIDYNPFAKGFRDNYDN
Test: PBM E-score of 8-mer (E-score (dimensionless, -0.5 to 0.5)); Tbr is Tbrain of the sea star Patiria miniata (Pm) or the sea urchin Strongylocentrotus purpuratus (Sp); higher = stronger binding preference
Conditions: the construct has about 5 more residues each side
Procedure, shortened: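 GST-fused Tbr T-box DNA-binding domains (the whole T-box plus about five flanking residues) were expressed in BL21 E. coli at 20 °C and purified by glutathione affinity chromatography. Universal Agilent oligonucleotide arrays were made double-stranded by primer extension, incubated with 200 nM protein in PBS (pH 7.5), then scanned and quantified. Every ungapped 8-mer was scored from probe intensities. The Universal PBM Analysis Suite gave each word an enrichment E-score, averaged over duplicate arrays.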

Sequence | PBM E-score of 8-mer
AGGTGATC | 0.116 ± 0.085
TCTTAACA | 0.214 ± 0.041
AAACGTGG | 0.144 ± 0.0096
CACTGGCG | 0.162 ± 0.084
CGTGTGAG | 0.4011 ± 0.0033
AAAGTAGC | -0.0267 ± 0.0034
ACTAGGTG | 0.403 ± 0.012
GACCGTCA | 0.0838 ± 0.01
AATCGCAG | 0.0391 ± 0.046
GTGATAAC | 0.395 ± 0.0074
GGACAACA | 0.0909 ± 0.012
AACACGTC | 0.372 ± 0.009
CATAACAA | 0.00154 ± 0.064
GTTTACGA | 0.0241 ± 0.021
ATGTAAAC | 0.0731 ± 0.026
TAAGGTAA | -0.107 ± 0.0024
AGCACCGC | -0.0167 ± 0.064
ATATGTTG | -0.00329 ± 0.071
ACCACACA | 0.248 ± 0.037
CCACCAGG | -0.177 ± 0.03
CACTTCAC | 0.39 ± 0.0097
AGACTTTG | -0.0212 ± 0.042

Sequence | PBM E-score of 8-mer
ATCACAGA | 0.102 ± 0.074
GGCGAACA | 0.137 ± 0.018
CACTCACA | 0.377 ± 0.017
ACGCCTCG | 0.373 ± 0.019
CACACCAC | 0.394 ± 0.015
AACACCAT | 0.377 ± 0.021
AGTCAAAA | -0.181 ± 0.0086
CCAGAAGC | -0.0847 ± 0.077
CCTCGTTC | 0.0141 ± 0.013
AAAACTCC | -0.156 ± 0.054
CTACCGTC | -0.191 ± 0.04
ACGCGAGA | 0.219 ± 0.016
AGACACTC | 0.129 ± 0.029
TACACGAA | -0.0857 ± 0.046
AGTCACAT | 0.1318 ± 0.0012
GCGTTCAC | 0.239 ± 0.011
CGTTGTGA | 0.162 ± 0.028
GCCACGGC | -0.0294 ± 0.015
AGTTCACG | 0.338 ± 0.049
CAGCGCGA | 0.199 ± 0.0059
AATAGATG | 0.0328 ± 0.094
GCTTTACA | 0.0266 ± 0.031

Sequence | PBM E-score of 8-mer
ACGTGGGA | 0.203 ± 0.026
ACGTGTCA | 0.458 ± 0.0068
ACCTACTA | 0.17 ± 0.057
GAACACCC | 0.116 ± 0.0077
AAACTACA | 0.014 ± 0.14
TCAATCGA | -0.0374 ± 0.037
AAAGGCTC | -0.214 ± 0.06
GCGTTAAC | 0.374 ± 0.011
TTCGCGAA | 0.3584 ± 0.0003
CATGAGTC | -0.08024 ± 0.00076
ATCGCAAC | 0.232 ± 0.0099
ATCACCTG | 0.304 ± 0.022
GCTGCGAC | 0.137 ± 0.059
GACACCAA | 0.327 ± 0.024
GCGCGTCA | 0.265 ± 0.028
AGTCACAC | 0.457 ± 0.0049
CAGAGGAG | -0.063 ± 0.011
AGGCTTGG | -0.225 ± 0.031
GGCGTCAA | 0.412 ± 0.018
CTGGCACA | 0.1856 ± 0.00035
AAGGGTGT | 0.383 ± 0.015
GACCTTCA | -0.0627 ± 0.081

Sequence | PBM E-score of 8-mer
ACAGGTGG | 0.316 ± 0.026
AACGGGAT | -0.0959 ± 0.041
CTGTTATA | 0.137 ± 0.071
GTTTAGCA | 0.102 ± 0.11
TAGTGTAA | 0.216 ± 0.061
CGTGTGTC | 0.172 ± 0.058
AGAGGTGA | 0.298 ± 0.023
CTGTCACA | 0.358 ± 0.01
ACCATTGA | 0.0727 ± 0.061
AGGTGATA | 0.428 ± 0.015
ACAGTTGA | 0.2 ± 0.059
AGTGGAGA | -0.0675 ± 0.13
CAAGTTCG | 0.0356 ± 0.0073
ACAATAGA | -0.149 ± 0.042
AAGTGTTC | 0.226 ± 0.11
ATTGTCAA | 0.225 ± 0.019
CTGCCAAC | 0.0901 ± 0.035
GCCCGTCC | -0.216 ± 0.0065
GAGTGTCA | 0.4478 ± 0.0016
GCTCGCAA | 0.224 ± 0.021
ACTGTGAA | 0.413 ± 0.0064
AGCTTTCA | -0.132 ± 0.045
